Assay results reported in PubChem BioAssay (NCI).
Several values for one entry are separate records, joined by “and”; a condition that tells them apart may be missing. Equal values may be shown once. This is part of a sample that, as a whole, favours compounds with a hit. Of some 83,000 tested, about 20% had one in any assay.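 Compound tested at a single concentration for 48 hours in 96-well plates; a percent growth value below 10 was scored as active.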 A number with no mark means an inactive call. Activity calls are given as the source filed them.

System: MDA-MB-468 breast
Assay: NCI-60 one-dose screen, 48 h (100 = growth as untreated, 0 = no growth, -100 = all killed)
Conditions: 10 µM unless noted

| Compound | growth |
| --- | --- |
| COc1ccc(Cl)cc1NC(=O)c1cc2c([nH]1)-c1nc(NC(=O)C(C)C)sc1CC2 | 112% |
| O=Nc1c2cccnc2n2nnc3ccc(Cl)cc3c12 | -69.4% (active) |
| CNc1ccc(Br)c2c1C(=O)c1ccccc1C2=O | 112% |
| Cc1ccc(-c2csc(NC(=O)c3ccccc3CN3C(=O)c4ccccc4C3=O)n2)cc1 | 92.1% |
| Cn1cc(-c2nnc(N)nc2-c2c[nH]c3ccc(F)cc23)c2cc(Br)ccc21 | -33.4% (active) |
| O=[N+]([O-])c1ccccc1NCSc1ccc(Cl)cc1 | 92.1% |
| COCCNCC(O)Cn1c2ccc(Cl)cc2c2cc(Cl)ccc21 (stereo not given) | -43.9% (active) |
| Cc1sc2nc(NCCN)[nH]c(=O)c2c1C | 80% |
| CCc1ccc(NC(=O)N[C@@H](Cc2cc(F)cc(F)c2)C(=O)N[C@@H]2C(=O)N3CCC[C@H]3C(=O)N3CCO[C@H](C)[C@H]3C(=O)N[C@@H](CO)C(=O)N3C[C@H](C)C[C@H]3C(=O)O[C@H]2C)c(F)c1 | -7.66% (active) |
| CCOC(=O)OCC(=O)[C@@]1(O)CC[C@H]2[C@@H]3CCC4=CC(=O)CC[C@]4(C)[C@H]3[C@@H](O)C[C@@]21C | 123% |
| CCCCCCCCCCCCCCCCNC(=S)N/N=C/c1ccc(OC)cc1 | 108% |
| OC(CNC1CCCCC1)Cn1c2ccc(I)cc2c2cc(I)ccc21 (stereo not given) | 67.4% |
| COc1cccc(-c2nn(-c3ccccc3)cc2-c2ccnc(NCCCN)c2)c1 | 17.4% |
| COC[C@H](C)n1c(C2CCOCC2)nc2cnc3cc(-c4c(C)noc4C)c(OC)cc3c21 | 54.5% |
| CSc1cc(SC)ncn1 | 108% |
| N[C@H]1CCC[C@@H]1NCCCCN1C(=O)c2cccc3cc([N+](=O)[O-])cc(c23)C1=O | 38.8% |
| COc1ccc(-c2nc(N=Nc3c(O)[nH]c4ccccc34)nc(N3CCOCC3)c2C#N)cc1 | 71% |
| COc1ccc(-c2cc(-c3ccc(Cl)cc3)nc(SCCCCCCC(=O)NO)n2)cc1OC | 55.2% |
| O=[N+]([O-])c1ccccc1/C=N\Nc1ccccc1 | 66.3% and 89.3% |
| Cc1cc(/C=C\c2ccc3ccccc3[n+]2C)c(O)c2ncccc12 | -27% (active) |

| Compound | growth |
| --- | --- |
| Cc1cc2nc3c4cc(N)ccc4n(CCN(C)C)c3nc2cc1C | -5.6% (active) |
| COc1cc2c(=O)n(CCN)c3c4cc5c(cc4ccc3c2cc1OC)OCO5 | -31.7% (active) |
| Cc1nn(-c2nc3ccccc3[nH]2)c2c1C(c1ccc(OCc3ccc(F)cc3)cc1)CC(=O)N2 (stereo not given) | 65.3% |
| COc1ccc(C2CC(c3cccc(Nc4ccncc4)c3)=NN2c2ccccc2)cc1 (stereo not given) | 15.7% |
| O=C(NNC(=S)Nc1ccccc1)c1ccncc1 | 122% |
| CCOC(=O)c1ccncc1 | 89.1% |
| Cc1ccc(C(=O)N2C/C(=C/c3ccc(F)cc3)C(=O)/C(=C/c3ccc(F)cc3)C2)cc1 | 79.5% |
| Nc1ncnc2c1ccn2-c1cccc(NC(=O)c2cccc(C(F)(F)F)c2)c1 | 31.3% |
| O=C(O)CC1Sc2ccccc2NC1=O (stereo not given) | 163% |
| CCCCCCCCC/C(=N\NC(=O)c1ccncc1)c1ccc(O)c(O)c1O | 18.5% |
| COc1cc(CNc2oc(-c3ccccc3)c(-c3ccccc3)c2C#N)cc(CN2CCN(C)CC2)c1O | 57.4% |
| N#CCCN=Nc1c(O)[nH]c2ccc(F)cc12 | 98.9% |
| COC1=C(C)C(=O)c2c(c(CCCl)c3n2CCC3O)C1=O (stereo not given) | 91.5% |
| CC(=O)Nc1c(C(=O)Nc2ccccc2)sc2nc3c(cc12)C(OC(C)=O)CCC3 (stereo not given) | 90.5% |
| CCN(CC)c1ccc(/C=C/c2cc(C)c3ccccc3n2)cc1 | 1.02% (active) |
| CCOC(=O)c1cnc2ccccc2c1Cl | 97.4% |
| CN1CCN(C(=O)OCc2nc3c(N4CCOCC4)nc(-c4ccccc4)nc3n2C)CC1 | -59% (active) |
| C#CCOc1cccc(Nc2ncnc3cc(NC(=O)C=C)ccc23)c1 | -24.9% (active) |
| O=C(CSc1nc2sc3c(c2c(=O)n1-c1ccc(Cl)cc1)CCCC3)NNC(=O)Nc1cccc(C(F)(F)F)c1 | 8.29% (active) |
| CC(=O)O[C@H]1CC[C@]2(C)C3=C(C(=O)C[C@H]2C1(C)C)[C@]1(C)CC[C@H]([C@H](C)CCC(=O)O)[C@@]1(C)CC3=O | 113% |
